# What was measured:
# Type in all cases: functional
# Plasmodium falciparum [1] = assay: GSK_TCMDC: Inhibition of Plasmodium falciparum 3D7 in whole red blood cells, using parasite LDH activity as an index of growth. Test compounds present at 2uM
# Plasmodium falciparum [2] = assay: GSK_TCMDC: Inhibition of Plasmodium falciparum Dd2 in whole red blood cells, using parasite LDH activity as an index of growth. Test compounds present at 2uM
# HepG2 = assay: GSK_TCMDC: Percent inhibition of human HepG2 cell line. Test compounds present at 10uM.
SMILES,Inhibition (Plasmodium falciparum [1]) [%],Inhibition (Plasmodium falciparum [2]) [%],Inhibition (HepG2) [%]
Fc1ccc(C=NN=c2cc[nH]c3ccc(C(F)(F)F)cc23)cc1,90,6,22
CC(C)CNCc1ccc(-c2cccc(CN(CCN(C)C)C(=O)NCCc3ccccc3)c2)cc1.O=C(O)C(F)(F)F,91,37,33
CCCCC1(c2ccc(F)cc2)NC(=O)N(CC(=O)c2cc(C)n(Cc3ccco3)c2C)C1=O (centres undefined),82,28,6
Cn1c(NC(=O)c2ccc(CNC(=O)c3ccc(O)c(-c4ccc(Cl)c(Cl)c4)c3)cc2)nc2ccccc21,94,74,20
N#Cc1cccc(C(=O)Nc2ccc(-c3ccc(CN4CCCC4)cc3)cc2)c1.O=C(O)C(F)(F)F,92,32,38
CCCCCCCCc1c(C)[nH]c(C)c(Cl)c1=O,96,95,0
COc1cc(C2=NN(S(=O)(=O)c3c(Cl)cc(Cl)cc3Cl)CCCC2)ccc1Cl,98,97,3
Cc1ccc(CNc2cc(C(F)(F)F)nc(-c3ccc(S(C)(=O)=O)cc3)n2)cc1,89,72,2
O=C(CN(c1cccc(C(F)(F)F)c1)S(=O)(=O)c1ccc(Cl)cc1)NCCC(c1ccccc1)c1ccccc1,94,50,14
COC(=O)c1ccc2nc(-c3cc(OC)c(O)c(C(=O)NC4CCN(Cc5ccccc5)CC4)c3)[nH]c2c1,85,0,8
Cl.O=C(Nc1ccnc2ccccc12)NC1CCN(CCc2ccccc2)CC1,100,43,7
COc1cc(NCC(O)CNc2cc(Cl)nc3ccccc23)nc2ccccc12 (centres undefined),99,99,17
O=C(Nc1cccc(-c2nn3ccccc3c2-c2ccnc(Nc3cccc(N4CCCC4=O)c3)n2)c1)c1cc(F)ccc1F,99,51,59
CCOC(=O)N1CCC(NC(=O)c2ccc(C(C)(C)C)cc2OC)CC1,88,0,0
O=C(Nc1ccccc1)Nc1cccc(-c2cccc(-c3nc4cc(F)ccc4[nH]3)c2)c1,99,41,38
c1ccc(-c2nc(NC3CCCCC3)cc(C3CC3)n2)nc1,97,76,35
CCN1CCC(N(Cc2ccc(-c3ccc(C(F)(F)F)cc3)cc2)C(=O)Cn2nc(C)c(=O)cc2SCc2ccc(F)cc2)CC1.O=C(O)C(O)C(O)C(=O)O,94,94,77
CN1CCN(CCCN(Cc2csc(-c3ccc(CNCc4ccccc4)cc3)n2)S(=O)(=O)c2ccc(F)cc2)CC1.O=C(O)C(F)(F)F,100,80,21
CC(=O)Nc1cccc(/C=C/C(=O)N2CCC(N3CCCCC3)CC2)c1,96,0,1
COc1cc(NC(=O)c2sc(-c3ccc(Cl)cc3)cc2NC(=O)CN2CC[C@@H](O)C2)ccc1OCCN1CCCC1,90,79,56
O=C(Nc1cccc(CN2CCCN(Cc3cccc(O)c3)CC2)c1)c1ccc2ccccc2c1.O=C(O)C(F)(F)F,97,42,21
Cc1cc(N2CCN(CC3CCCCC3)CC2)nc(Nc2ccc(Br)cc2)n1,91,16,0
CCCNC(=O)C1Cc2cc(OC)c(OC)cc2C2(N1)C(=O)N(Cc1cccc(OC)c1)c1ccccc12 (centres undefined),91,63,11
O=C(NC1CCN(Cc2ccccc2O)C1)c1ccc(Cl)c(Cl)c1.O=C(O)C(F)(F)F (centres undefined),92,62,0
OC(CNc1ccnc(Nc2cccc(Cl)c2)n1)c1cccc(C(F)(F)F)c1 (centres undefined),100,98,11
CC(=O)Nc1ccc(CN2CCC(NC(=O)c3ccc(-c4cccc(C(F)(F)F)c4)s3)CC2)cc1.O=C(O)C(F)(F)F,100,16,35
Cc1cc(C(=O)CN2C(=O)NC(C)(c3cccc4ccccc34)C2=O)c(C)n1Cc1ccco1 (centres undefined),90,23,0
C=CCc1cccc(CN2CCC(c3cc(O)nc(-c4ccccn4)n3)CC2)c1O,91,75,46
